# Compounds without any hit were thinned out: in the full panel of roughly 83,000, 20% have a hit.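 Values shown are percent growth following 48 h exposure of cells in 96-well plates to a single concentration of compound; below 10 was considered active.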 Calls of active or inactive are those of the source.
# Tested on: OVCAR-8 ovarian
# Experiment: NCI-60 one-dose screen, 48 h (100 = growth as untreated, 0 = no growth, -100 = all killed)
# Details: 10 µM unless noted
# Procedure: Growth inhibition of the OVCAR-8 human tumor cell line is measured as a screen for anti-cancer activity. Cells are grown in 96 well plates and exposed to the test compound for 48 hours. Compounds are tested at a single concentration, which is 10^-5 M for most compounds. The reported endpoint is percent growth (GI% or GIPRCNT), where numbers from 0 - 100% represent growth inhibition, and numbers from -100% - 0 represent cell death. For example, a value of 40 represents 60% growth inhibition. A value of 0 means no net growth occurred over the course of the experiment. A value of -40 indicates 40% of cells at the beginning of the experiment died by the end of the experiment. A value of -100 means all cells are dead at the end of the experiment.
# NCI-60 Human Tumor Cell Lines Screen was performed using the standard one-dose NCI protocol, which is described in more detail at https://dtp.cancer.gov/discovery_development/nci-60/default.htm.
# Compounds with GIPRCNT values below 10 were considered active. Activity score was based on GIPRCNT using the following formula: […]
# Score is 0 for GIPRCNT values of 100 or above, 50 for GIPRCNT values of 0, and 100 for GIPRCNT values of -100.
row,Structure (SMILES),growth
1,C=Cc1cnc(Nc2ccc(OC)cc2)nc1NCCCNC(=O)C1CCC1,49.2% (inactive)
2,C=C1C(=O)O[C@H]2[C@H]1CC/C(COC(=O)CSCSCC(=O)OC/C1=C/CC[C@@]3(C)O[C@H]3[C@H]3OC(=O)C(=C)[C@@H]3CC1)=C\CC[C@@]1(C)O[C@@H]21,5.96% (active)
3,O=C(NNC(=O)c1nc2cc(F)ccc2n2cccc12)c1cnccn1,24.2% (inactive)
4,COC(=O)C(Cc1ccccc1)NC(=O)c1ccc(NC(=O)c2[nH]c(C)c(Cl)c2Cl)c(OC(C)C)c1 (stereo not given),-29.8% (active)
5,[2H]C([2H])([2H])Oc1ccc(F)cc1/C=C/C(=O)/C=C(/C=C/c1cc(F)ccc1OC([2H])([2H])[2H])OB(F)F,19.2% (inactive)
6,CNC1=CC(=O)c2c(C(=O)OC)c(C)[n+]([O-])c(C)c2C1=O,35% (inactive)
7,COc1ccc(Nc2ncccc2/C=C/C(=O)c2cc(OC)c(OC)c(OC)c2)cc1,-33.8% (active)
8,Cc1nn(-c2ccccc2)c(N)c1N=C1NC(=O)/C(=C/c2ccc(Br)cc2)S1,98.8% (inactive)
9,Nn1c(=O)c(=O)[nH]c2c(cnn2-c2ccccc2)c1=O,97.3% (inactive)
10,O=C1/C=C/[C@@H](O)[C@@H]2C[C@@H](O)C[C@H]2/C=C/CCC[C@@H](O)CCO1,66.6% (inactive)
11,c1ccc2c(c1)CCCc1nnc3nc4ccccc4n3c1-2,38.5% (inactive)
12,NC(=O)c1cnc(Nc2cccc(N)c2)nc1NCCCNC(=O)C1CCC1,71.1% (inactive)
13,Cc1ccc2c(=O)cc(C(=O)Nc3sc4c(c3C(=O)NCc3cccnc3)CCCC4)oc2c1C,98.4% (inactive)
14,C=C1C(=O)O[C@H]2[C@H]1CC/C(COC(=O)c1cc3cc(Cl)ccc3[nH]1)=C\CC[C@@]1(C)O[C@@H]21,-72.9% (active)
15,C=CCN1C(=O)c2cccc3c(N4CCOCC4)ccc(c23)C1=O,20.7% (inactive)
16,Cc1ccc(C2CC(c3nc(-c4ccc(Cl)cc4)oc3C)=NN2C(=O)c2ccncc2)cc1 (stereo not given),90.4% (inactive)
17,O=C1/C(=C/c2ccccc2F)CN(C(=O)C(Cl)Cl)C/C1=C\c1ccccc1F,2.66% (active)
18,CCCCNC(=O)Oc1ccc(/C(=C(/C)Cc2ccc(OC)cc2)c2ccc(OCCN3CCCCCC3)cc2)cc1,89.9% (inactive)
19,CCOC(=O)c1c(C)c2c(n1Cc1ccccc1)CSCC2=O,17.7% [100 µM] (inactive)
20,O=C1C(Nc2ccccn2)=C(I)C(=O)c2ncccc21,-15.3% (active)

row,Structure (SMILES),growth
1,Cc1ncc(C(=O)Nc2ccc(CN3CCN(C)CC3)c(C(F)(F)F)c2)cc1C#Cc1cnc(N)c2ncccc12,-24.7% (active)
2,O=C1/C(=C/c2ccc(F)cc2)CN(C(=O)C(Cl)Cl)C/C1=C\c1ccc(F)cc1,-9.41% (active)
3,COc1ccc(C2=NN(C(C)=O)C(c3cn(-c4ccccc4)nc3-c3ccc(Cl)cc3)C2)cc1 (stereo not given),17.1% (inactive)
4,COc1ccc(Cn2cc3c(c2-c2ccccc2)CCc2cnoc2-3)cc1,19.9% (inactive)
5,CSC(SC)=C(C#N)c1nc2ccccc2s1,70.2% (inactive)
6,CCOC(=O)c1cc(C(=O)c2cc(OC)c(OC)c(OC)c2)n2ccccc12,33.2% (inactive)
7,O=C1/C(=C/c2ccc(O)c(O)c2)COc2ccc(-c3ccccc3)cc21,26.5% (inactive)
8,CCCCNc1cc(-c2cn[nH]c2-c2cc(C)cc(OC)c2)nc(-c2cccnc2)n1,80.2% (inactive)
9,O=[N+]([O-])c1ccc(-c2cn3nc(-c4c[nH]c5ccccc45)sc3n2)cc1,104% (inactive)
10,Cc1ccc2c(-c3nnc(N)s3)cc(=O)oc2c1C,96.1% (inactive)
11,COc1ccc(C(=O)c2cc3c(N)c(C(=O)Nc4ccccc4)sc3nc2C)cc1,25.5% (inactive)
12,Cc1nc2c(c(=O)[nH]1)C(c1ccccc1)c1ccc3ccccc3c1O2 (stereo not given),34.5% (inactive)
13,COc1cccc(/C=C/C(=O)c2cccc(Nc3nc(Nc4ccccc4)nc(Nc4ccccc4)n3)c2)c1,77.7% (inactive)
14,O=C(CCCCCCN1CC(=O)N2[C@H](c3ccc(Cl)cc3)c3[nH]c4ccccc4c3C[C@@H]2C1=O)NO,51.8% (inactive)
15,CC(=C(c1ccc(OCCN2CCCCC2)cc1)c1ccc(OCCN2CCCCC2)cc1)c1ccc(Cl)cc1,-77.4% (active)
16,CC(=O)c1sc2sc(C(C)=O)c(C)c2c1C,84% (inactive)
17,COc1cccc(NCc2nnc(Nc3ccc(Cl)cc3)c3ccccc23)c1,3.02% (active)
18,CCN(CC)c1ccc(CNc2cc(C)nc3ccccc23)cc1,63.2% (inactive)
19,CC1(C)CC(=O)c2c(nn(-c3ccc(Br)cc3)c2-c2cn(-c3ccccc3)nc2-c2cccnc2)C1,97.6% (inactive)
20,C=C(c1ccc(OC)c(/C=C/C(=O)c2ccc3c(c2)OCO3)c1)c1cc(OC)c(OC)c(OC)c1,6.09% (active)

# From PubChem BioAssay (NCI)
